Out of some 210,000 compounds screened, about 5,900 (2.8%) were called active. About 5% were inconclusive and are not listed. Calls come from the whole dose curve; as a rule, active = well fitted activation curve with a large enough effect; inconclusive = small, poorly fitted or top-dose-only effect; inactive = no such curve, though single readings can be large or run the other way. For the sample, actives were picked, then their nearest neighbours and some compounds at random.
test: qHTS Assay for Enhancers of SMN2 Splice Variant Expression; details: HEK293 SMN2-luciferase splicing reporter, luminescence, 30-36 h; series mostly up to 46.1 µM; activity change, positive = activation: at the top concentration; note: nearly all actives have a fitted effect of over 55% in size; for activity change, positive = activation: % of control where 0% means no effect
Outline: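 HEK293 cells carry an SMN2 […]–luciferase reporter in which exon 7 inclusion puts luciferase in frame. Cells were plated 10-12 h before compound addition, then incubated 30-36 h at 37C. ONE-Glo luminescence was read; sodium butyrate at 4.5 mM final served as control.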
Potency is the fitted concentration of half-maximal effect.

SMILES	activity change, positive = activation	Potency
Cc1ccc(Cl)cc1NC(=O)CCS(=O)(=O)c1ccc(Br)s1	-15.5% (inactive)	
COc1ccc(CNc2nc(-c3ccc(Cl)cc3)cc(C(F)(F)F)n2)cc1	-27.8% (inactive)	
CCCNC(=O)CCn1nc(-c2ccccc2)c2ccccc2c1=O	-2.38% (inactive)	
COc1cccc(C(=O)NNC(=O)c2ccccc2Br)c1	-6.77% (inactive)	
O=C(Cn1c(=O)n(Cc2cccs2)c(=O)c2cccnc21)Nc1ccc(F)cc1	0.241% (inactive)	
NCCC(=O)c1ccccc1N	-8.09% (inactive)	
CCCCNC(=O)c1ccc2c(c1)NC(=O)C(C(C)C)N2 (stereo unspecified)	-6.9% (inactive)	
CCc1ccc(S(=O)(=O)Nc2cc3c(C(=O)OCc4ccccc4)c(C)oc3c3ccccc23)cc1	-8.12% (inactive)	
Nc1nc(NCCCN2CCOCC2)nc(Nc2ccccc2)c1[N+](=O)[O-]	12.2% (inactive)	
CCCN(CCC)C(=O)C(Cc1ccccc1)NS(=O)(=O)c1ccc2c(c1)c(=O)n(C)c(=O)n2C (stereo unspecified)	-1.75% (inactive)	
Cc1c(NC(=O)Nc2ccc(F)c(Cl)c2)c(=O)n(-c2ccccc2)n1C	-4.12% (inactive)	
CC(C)c1ccc(NC(=O)CN(C)S(=O)(=O)c2ccc3c(c2)c(=O)n(C)c(=O)n3C)cc1	-0.203% (inactive)	
O=C(CCn1c(SCC(=O)c2ccccc2)nc2ccccc2c1=O)NCc1ccc(F)cc1	2.41% (inactive)	
CC(C)NC(=O)c1nn(-c2ccccc2F)nc1CO	-25.4% (inactive)	
CCN1CCN(c2ccc(NC(=O)c3cnccn3)cc2)CC1		11.2 µM (active)
CC1CCN(c2nc3ccc(C(=O)N4CCN(c5ccccc5)CC4)cc3s2)CC1	-60.9% (inactive)	
COc1cc(Br)cc2cc(S(=O)(=O)c3ccccc3)c(=O)oc12	3.68% (inactive)	
Cc1ccc(C)c(N2CCN(C(=O)CN3C(=O)COc4ccc(S(=O)(=O)N5CCCCCC5)cc43)CC2)c1	6.26% (inactive)	
COc1ccc(C(=O)CSc2nnc(-c3ccco3)o2)cc1	0.989% (inactive)	
C/C(=N\NC(=O)OC(C)(C)C)c1ccc[nH]1		12.6 µM (active)
Cc1ccc(-c2nc3ccccc3[nH]2)cc1N		3.16 µM (active)
Cn1nc(-c2ccccc2)c(-c2ccccc2)c(C(=O)Nc2ccc(S(N)(=O)=O)cc2)c1=O	8.83% (inactive)	
Cc1ccc(Nc2c(-c3ccc(Cl)cc3)nc3sccn23)c(C)c1	-10.5% (inactive)	

SMILES	activity change, positive = activation	Potency
CCc1ccc(-c2nnn(Cc3nc4ccccc4s3)n2)cc1	-8.76% (inactive)	
COc1ccc(CCNc2nc(-c3cccc(NC(C)=O)c3)cs2)cc1OC	-26.4% (inactive)	
CN(c1ccccc1)S(=O)(=O)c1ccc(Cl)c(C(=O)NCCc2c[nH]c3ccccc23)c1	-16.4% (inactive)	
CCc1nn(CCCC(=O)NCc2ccccc2OC)c(=O)c2cc3occc3n12	1.11% (inactive)	
COc1ccc(CC(N)C(=O)NC2C(O)[C@H](n3cnc4c(N(C)C)ncnc43)O[C@@H]2CO)cc1 (stereo partly specified)	-70.3% (inactive)	
CCOc1ccc(OCC)c(NC(=O)CN(c2ccc(C)cc2)S(=O)(=O)c2c(C)n[nH]c2C)c1	-8.29% (inactive)	
CC(CCCc1ccccc1)NC(=O)c1nn(-c2ccc(Cl)cc2)nc1CO (stereo unspecified)	-47.2% (inactive)	
Cc1ccc(C)c(Cn2c(CCCNC(=O)C3CCCCC3)nc3ccccc32)c1	-1.77% (inactive)	
CC(C)Cn1c(=O)c2ccccc2n2c(CCC(=O)N3CCN(c4cccc(Cl)c4)CC3)nnc12	-5.96% (inactive)	
CCOc1ccc(S(=O)(=O)Nc2ccc3oc4c(c3c2)CC(C)CC4)cc1 (stereo unspecified)	-8.65% (inactive)	
CC(C)CC(=O)NC(=S)NCc1ccccc1	12.2% (inactive)	
Cc1cc(/C=C2/C(=N)N3C(=NC2=O)SN=C3S(C)(=O)=O)c(C)n1-c1ccccc1		15.8 µM (active)
NC(=O)N1CCc2ccccc21	-6.27% (inactive)	
CCc1ccccc1NC(=O)c1ccc2c(c1)CCN2S(C)(=O)=O	6.29% (inactive)	
CCc1cc2c(cc(C(=O)OC)n2Cc2nc(-c3ccc(C)cc3)oc2C)s1	-9.75% (inactive)	
O=C(OCc1ccc([N+](=O)[O-])cc1)c1ccccn1	1.36% (inactive)	
CCOc1ccc(CCNC(=O)Cn2nc(CC)n3c(cc4sc(CC)cc43)c2=O)cc1OCC	-6.23% (inactive)	
Cn1ncc(Br)c1C(=O)NCc1cccs1	2.37% (inactive)	
O=C(Nc1cc2ccccc2oc1=O)C1CCCCC1		4.47 µM (active)
COc1ccc(-c2noc(CN(C)S(=O)(=O)c3ccc(C)cc3)n2)cc1	-39.1% (inactive)	
O=C(Nc1cccnc1)c1ccc2c(c1)OCO2	27.6% (inactive)	
CC(=O)c1nn(-c2cccc(Br)c2)cc1C(=O)c1cccc2ccccc12	-21.6% (inactive)	
CCOc1ccc(/C=C(\C#N)c2nc3ccccc3c(=O)[nH]2)cc1OC	6.78% (inactive)	

SMILES	activity change, positive = activation	Potency
Cc1ccc(NC(=O)CN2C(=O)C(c3ccc(F)cc3)=NC23CCCCCC3)c(C)c1	22.3% (inactive)	
Cc1cc(C)c(NC(=O)c2cc3sc(Cl)cc3n2C)c(C)c1	-5.94% (inactive)	
CC1CCN(C(=O)Cn2c(=O)n(-c3ccc(Cl)cc3)c(=O)c3c4c(sc32)CCC4)CC1	2.56% (inactive)	
COc1ccc(-c2noc(CSc3ccc(C)cc3)n2)cc1	-14.2% (inactive)	
O=C(Cc1ccc(F)cc1)N/N=C/c1ccc2c(c1)OCO2		12.6 µM (active)
Cc1cc(NC(=O)CCC2COc3ccccc3O2)no1 (stereo unspecified)		12.6 µM (active)
CCOC(=O)c1oc2ccc(S(=O)(=O)n3nc(-c4ccccc4OC)cc3N)cc2c1C	-4.54% (inactive)	
Cc1ccc(-c2nnc3c4ccccc4c(C)nn23)cc1NC(=O)c1cccc(Br)c1	-0.0665% (inactive)	
CCOc1ccc(NC(=O)CSc2c3c(nc4ccccc24)CCCC3)cc1	-16.5% (inactive)	
O=C(Cn1cc(C(=O)c2cccs2)c2ccccc21)NCc1cccs1	25.6% (inactive)	
Fc1cccc(-n2ncc3c2ncn2nc(-c4ccccc4Cl)nc32)c1	11.6% (inactive)	
O=C(Nc1cccnc1Cl)c1cc(-c2cccc(Cl)c2)on1	10.1% (inactive)	
Oc1cccc2ccc(/C=C/c3ccc(Br)s3)nc12		8.91 µM (active)
COc1cc(/C=N/O)ccc1OCc1ccc([N+](=O)[O-])cc1		14.1 µM (active)
O=c1cc(CSc2ccc(Cl)cc2)nc(N2CCOCC2)[nH]1	2.6% (inactive)	
CCCc1cc(=O)n2[nH]c(NCc3ccc(CC)cc3)nc2n1	5.2% (inactive)	
COc1ccc(/C=C/c2noc(-c3ccccc3O)n2)cc1OC	0.349% (inactive)	
CCOC(=O)CSc1nnc(-c2ccncc2)o1	-22.8% (inactive)	
N#Cc1c(NC(=O)C2CC(Cl)=CCC2C(=O)O)sc2c1CCCCC2 (stereo unspecified)	-0.264% (inactive)	
O=C(O)C1CCN(C(=O)OCc2ccccc2)CC1		17.8 µM (active)
CCOC(=O)Cc1ccc(NC(=O)Nc2c[nH]c(=O)[nH]c2=O)cc1	-3.88% (inactive)	
CCc1ccc(CN(Cc2ccco2)C(=O)c2ccccc2Cl)cc1	-13.4% (inactive)	
O=C(c1cc(-c2ccc(F)cc2)on1)N1CCN(c2ccc(F)cc2)CC1	3.16% (inactive)	

SMILES	activity change, positive = activation	Potency
CCC(=O)N1CCc2cc(S(=O)(=O)NC(Cc3ccccc3)C(=O)NCc3ccc(C)cc3)ccc21 (stereo unspecified)	2.27% (inactive)	
COc1cc(OC)c(C(=O)Nc2ccc(N(C)C)cc2)cc1OC	-2.79% (inactive)	
CCCCn1cc(S(=O)(=O)c2ccc(OCC)cc2)c(=O)c2cc(OC)c(OC)cc21	7.93% (inactive)	
COc1ccc(/C=N/NC(=O)c2cccc(C(F)(F)F)c2)cc1	2.79% (inactive)	
Cc1[nH]c2ccccc2c1SCC(=O)Nc1nccs1		25.1 µM (active)
CCOC(=O)N1CCc2c(sc3c2c(=O)n(Cc2ccccc2)c(=O)n3CC(=O)Nc2cccc(C)c2)C1	3.36% (inactive)	
COc1ccccc1Nc1c2c(nc3ccc(NC(=O)/C=C/c4cc(OC)c(OC)c(OC)c4)cc13)CCCC2	-99.9% (inactive)	
COc1cc(SC)ccc1C(=O)Nc1nc(C)cs1	-80.7% (inactive)	
Cc1csc(-c2coc3cc(O[C@@H]4O[C@H](CO)[C@@H](O)[C@@H](O)[C@H]4O)ccc3c2=O)n1		20 µM (active)
CCCC(=O)Nc1nc2ccc(NC(=O)c3c(F)c(F)c(OC)c(F)c3F)cc2s1	-26.8% (inactive)	
Cc1nc2cc(NCc3cccs3)ccc2n1C		7.94 µM (active)
CCCc1nnc(NC(=O)c2cc(OC)cc(OC)c2)s1	0.792% (inactive)	
COc1ccc(-n2ncc3c(N4CCc5ccccc54)ncnc32)cc1		5.62 µM (active)
COc1cc(NC(=O)CN(C)S(=O)(=O)c2ccc3nc(C)sc3c2)cc(OC)c1	-45.1% (inactive)	
Cc1occc1C(=O)Nc1nnc(-c2ccncc2)s1	33.1% (inactive)	
COc1ccc2c(c1)CCc1c(C(=O)N3CCCC3)noc1-2		17.8 µM (active)
N#C/C(=C\c1cccc(F)c1)c1nc(-c2cc3c(ccc4ccccc43)oc2=O)cs1	8.31% (inactive)	
Cc1cc2nn(-c3ccc(Cl)cc3)nc2cc1NC(=O)C(C)C	-8.91% (inactive)	
COc1ccc(C(=O)NC(=S)Nc2ccc(N3CCCC3)cc2)cc1OC	-14.4% (inactive)	
Cc1ccc(C(=O)Cn2cccn2)cc1	-7.33% (inactive)	
O=C(Nc1nc2ccccc2s1)c1ccc2c(c1)OCO2		0.355 µM (active)
O=C(Nc1ccon1)c1sc2ccccc2c1Cl		17.8 µM (active)
COc1cccc(C(=O)NC2=NC(c3ccc(N(C)C)cc3)CC(=O)N2)c1 (stereo unspecified)	-5.38% (inactive)	

SMILES	activity change, positive = activation	Potency
COc1ccccc1CNC(=O)CCn1c(=O)c2ccccc2n(CC(=O)Nc2ccc(Br)cc2F)c1=O	5.14% (inactive)	
N#Cc1nc(/C=C/c2ccc(F)cc2)oc1NCc1ccc(F)cc1	1.53% (inactive)	
O=c1[nH]c(CCl)nc2cc(-c3ccc(Cl)cc3)sc12		7.08 µM (active)
N#CC(=C1SC=CS1)c1nc(-c2ccccc2)cs1		11.2 µM (active)
Cc1ccsc1CN(C(=O)c1oc2ccc(Br)cc2c1C)C1CCS(=O)(=O)C1 (stereo unspecified)	-38.8% (inactive)	
O=C(CCN1C(=O)c2ccncc2C1=O)Nc1ccc2c(c1)OCCO2	0.0698% (inactive)	
O=C(CCn1c(=O)c2sccc2n(Cc2ccc(F)cc2)c1=O)NCc1ccc2c(c1)OCO2	5.36% (inactive)	
Fc1ccc2nc(Nc3nc4c(s3)CCCC4)sc2c1		14.1 µM (active)
Cc1cc(C)c(-c2n[nH]c3c2C(c2ccccc2F)N(CCO)C3=O)c(O)c1 (stereo unspecified)	7.88% (inactive)	
CCCCOc1ccc(CN2C(=O)C(=O)c3cc(Br)cc(C)c32)cc1OC	-33.5% (inactive)	
Cc1cc2nc(SCCN3CCOCC3)[nH]c2cc1C		14.1 µM (active)
COc1ccc(N2CCN(Cc3nc4c(c(=O)[nH]c(=O)n4C)n3Cc3ccc(Cl)cc3)CC2)cc1	-0.446% (inactive)	
COc1ccc(-c2csc(Cc3nc(O)cs3)n2)cc1		11.2 µM (active)
Cc1cccc(NC(=O)c2cc3c(C)nn(-c4ccccc4)c3s2)c1	-20.2% (inactive)	
CCCOC(=O)c1cc2ccccc2oc1=O	-9.46% (inactive)	
COc1ccc(-n2c(SC)nc3sc4c(c3c2=O)CCN(C(C)=O)C4)cc1	18.7% (inactive)	
C#CC(C)(CC)NC(=O)Cn1nnc(-c2ccc(OCc3c(F)cccc3Cl)cc2)n1 (stereo unspecified)	-28% (inactive)	
Cc1c(CNC2CCCCC2)c(C(=O)O)c(C)n1Cc1cccc(Cl)c1	-1.29% (inactive)	
CCOCCCNC(=O)c1c(NC(=O)Cc2coc3ccc(C)cc23)sc2c1CCC2	-4.12% (inactive)	
